We go through nine substances from the supplement of paper PMC8728848.

The sample as a whole holds a higher share of the strongest signals than the screen did.

Holding throughout (test): glycan array binding signal (z-score within array); higher = stronger binding
Assay [1] has as its system Neu5Ac(a2-3)Gal(b1-4)GlcNAc(b1-2)Man(a1-3)[GlcNAc(b1-2)Man(b1-4)GlcNAc(b1-2)Man(a1-6)]Man(b1-4)GlcNAc(b1-4)GlcNAc. The conditions noted are these: glycan notation: IUPAC condensed, linker removed. The essentials: (§1)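 Negative Z-scores can be read as non-binding. The Z-score is calculated within each array and then averaged across arrays of one protein sequence at different concentrations or buffers and across linkers. Arrays, 3228 in all, were curated from the Consortium for Functional Glycomics database and kept only where the protein sequence was available.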

The subject of assay [2] is Neu5Ac(a2-3)Gal(b1-4)GlcNAc(b1-3)Gal(b1-4)GlcNAc. To be noted: glycan notation: IUPAC condensed, linker removed. The essentials:
as §1

Assay [3] relates to Neu5Ac(a2-3)Gal(b1-4)GlcNAc(b1-6)[Neu5Ac(a2-3)Gal(b1-3)]GalNAc. The conditions noted are these: glycan notation: IUPAC condensed, linker removed. The essentials:
as §1

Assay [4] relates to Neu5Ac(a2-3)Gal(b1-4)GlcNAc(b1-2)Man(a1-3)[GlcNAc(b1-4)][Neu5Ac(a2-3)Gal(b1-4)GlcNAc(b1-2)Man(a1-6)]Man(b1-4)GlcNAc(b1-4)GlcNAc. The conditions noted are these: glycan notation: IUPAC condensed, linker removed. In a few lines:
as §1

Assay [5] concerns Neu5Ac(a2-3)Gal(b1-4)GlcNAc(b1-2)Man(a1-3)[Neu5Ac(a2-3)Gal(b1-4)GlcNAc(b1-2)Man(a1-6)]Man(b1-4)GlcNAc(b1-4)[Fuc(a1-6)]GlcNAc. The conditions noted are these: glycan notation: IUPAC condensed, linker removed; mutation: R125K. In a few lines:
as §1

Assay [6] has as its system Neu5Ac(a2-3)Gal(b1-4)GlcNAc(b1-2)[Neu5Ac(a2-3)Gal(b1-4)GlcNAc(b1-4)]Man(a1-3)[GlcNAc(b1-4)][Neu5Ac(a2-3)Gal(b1-4)GlcNAc(b1-4)Man(a1-6)]Man(b1-4)GlcNAc(b1-4)GlcNAc. The conditions noted are these: glycan notation: IUPAC condensed, linker removed; mutation: R125K. In a few lines:
as §1

Assay [7] has as its system Neu5Ac(a2-3)Gal(b1-4)GlcNAc(b1-2)[Neu5Ac(a2-3)Gal(b1-4)GlcNAc(b1-6)]Man(a1-6)[Neu5Ac(a2-3)Gal(b1-4)GlcNAc(b1-2)Man(a1-3)]Man(b1-4)GlcNAc(b1-4)GlcNAc. The conditions noted are these: glycan notation: IUPAC condensed, linker removed. The essentials:
as §1

For assay [8], the system named is Neu5Ac(a2-3)Gal(b1-4)GlcNAc(b1-3)Gal(b1-4)GlcNAc(b1-2)Man(a1-3)[Neu5Ac(a2-3)Gal(b1-4)GlcNAc(b1-3)Gal(b1-4)GlcNAc(b1-2)Man(a1-6)]Man(b1-4)GlcNAc(b1-4)GlcNAc. The conditions noted are these: glycan notation: IUPAC condensed, linker removed; mutation: R125K. In a few lines: as §1
The subject of assay [9] is Neu5Ac(a2-3)Gal(b1-4)GlcNAc(b1-3)Gal(b1-4)GlcNAc(b1-3)Gal(b1-4)GlcNAc. To be noted: glycan notation: IUPAC condensed, linker removed. In a few lines:
as §1

In assay [10] the test system is Neu5Ac(a2-3)Gal(b1-4)GlcNAc(b1-3)Gal(b1-4)GlcNAc(b1-3)[Neu5Ac(a2-3)Gal(b1-4)GlcNAc(b1-3)Gal(b1-4)GlcNAc(b1-6)]GalNAc. To be noted: glycan notation: IUPAC condensed, linker removed. The essentials:
as §1

Assay [11] has as its system Neu5Ac(a2-3)Gal(b1-4)GlcNAc(b1-3)[Neu5Ac(a2-3)Gal(b1-4)GlcNAc(b1-6)]GalNAc. To be noted: glycan notation: IUPAC condensed, linker removed. The essentials: as §1
Assay [12] has as its system Neu5Ac(a2-3)Gal(b1-4)GlcNAc(b1-2)Man(a1-3)[Neu5Ac(a2-6)Gal(b1-4)GlcNAc(b1-2)Man(a1-6)]Man(b1-4)GlcNAc(b1-4)GlcNAc. To be noted: glycan notation: IUPAC condensed, linker removed. In a few lines: as §1
In assay [13] the test system is Neu5Ac(a2-3)Gal(b1-4)GlcNAc(b1-3)Gal(b1-4)[Fuc(a1-3)]GlcNAc. The conditions noted are these: glycan notation: IUPAC condensed, linker removed. The essentials: as §1
Assay [14] has as its system Neu5Ac(a2-3)Gal(b1-4)GlcNAc(b1-6)[Gal(b1-3)]GalNAc. To be noted: glycan notation: IUPAC condensed, linker removed. The essentials:
as §1

Assay [15] has as its system Neu5Ac(a2-3)Gal(b1-4)GlcNAc(b1-3)Gal(b1-4)GlcNAc(b1-3)Gal(b1-4)GlcNAc(b1-2)Man(a1-3)[Neu5Ac(a2-3)Gal(b1-4)GlcNAc(b1-3)Gal(b1-4)GlcNAc(b1-3)Gal(b1-4)GlcNAc(b1-2)Man(a1-6)]GalNAc. The conditions noted are these: glycan notation: IUPAC condensed, linker removed. In a few lines: as §1
For assay [16], the system named is Neu5Ac(a2-3)Gal(b1-4)GlcNAc6S. The conditions noted are these: glycan notation: IUPAC condensed, linker removed. The essentials:
as §1

For assay [17], the system named is Neu5Ac(a2-3)Gal(b1-4)GlcNAc(b1-2)[Neu5Ac(a2-3)Gal(b1-4)GlcNAc(b1-4)]Man(a1-3)[GlcNAc(b1-4)][Neu5Ac(a2-3)Gal(b1-4)GlcNAc(b1-2)[Neu5Ac(a2-3)Gal(b1-4)GlcNAc(b1-6)]Man(a1-6)]Man(b1-4)GlcNAc(b1-4)GlcNAc. To be noted: glycan notation: IUPAC condensed, linker removed. The essentials: as §1
Assay [18] relates to Neu5Ac(a2-3)Gal(b1-4)GlcNAc(b1-3)Gal. To be noted: glycan notation: IUPAC condensed, linker removed. In a few lines: as §1
The subject of assay [19] is Neu5Ac(a2-3)Gal(b1-4)GlcNAc(b1-6)GalNAc. To be noted: glycan notation: IUPAC condensed, linker removed. The essentials:
as §1

In assay [20] the test system is Neu5Ac(a2-3)Gal(b1-4)GlcNAc(b1-3)Gal(b1-3)GlcNAc. The conditions noted are these: glycan notation: IUPAC condensed, linker removed. In a few lines:
as §1

Chain of Avaren (Actinomycete K97) (chain, as listed by the source): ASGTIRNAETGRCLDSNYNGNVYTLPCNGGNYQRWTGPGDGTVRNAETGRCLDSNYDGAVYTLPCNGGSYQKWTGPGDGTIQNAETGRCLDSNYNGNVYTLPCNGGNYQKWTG
Chain of PILRa (Mus musculus), Q2YSF3 (Q2YSF3 entry or part of it): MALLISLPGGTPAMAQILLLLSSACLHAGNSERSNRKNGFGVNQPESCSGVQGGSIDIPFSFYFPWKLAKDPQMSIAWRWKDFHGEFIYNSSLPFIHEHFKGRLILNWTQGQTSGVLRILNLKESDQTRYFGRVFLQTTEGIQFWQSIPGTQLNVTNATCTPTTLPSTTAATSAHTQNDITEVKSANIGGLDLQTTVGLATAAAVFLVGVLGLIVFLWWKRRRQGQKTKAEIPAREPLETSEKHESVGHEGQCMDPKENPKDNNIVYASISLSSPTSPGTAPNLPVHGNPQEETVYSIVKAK
Chain of 6RG (Lolium perenne) (chain, as listed by the source): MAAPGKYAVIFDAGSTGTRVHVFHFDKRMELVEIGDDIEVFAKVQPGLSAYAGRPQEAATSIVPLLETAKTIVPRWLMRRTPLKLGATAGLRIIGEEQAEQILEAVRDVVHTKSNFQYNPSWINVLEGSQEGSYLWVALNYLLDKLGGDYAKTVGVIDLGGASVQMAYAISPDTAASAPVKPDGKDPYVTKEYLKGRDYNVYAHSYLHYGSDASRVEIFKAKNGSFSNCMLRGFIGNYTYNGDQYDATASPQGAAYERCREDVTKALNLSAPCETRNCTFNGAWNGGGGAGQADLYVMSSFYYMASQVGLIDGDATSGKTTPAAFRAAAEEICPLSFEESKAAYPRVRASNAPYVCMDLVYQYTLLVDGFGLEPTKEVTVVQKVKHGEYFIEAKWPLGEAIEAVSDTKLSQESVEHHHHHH
Chain of C3b (Homo sapiens), P01024 (P01024 23-667): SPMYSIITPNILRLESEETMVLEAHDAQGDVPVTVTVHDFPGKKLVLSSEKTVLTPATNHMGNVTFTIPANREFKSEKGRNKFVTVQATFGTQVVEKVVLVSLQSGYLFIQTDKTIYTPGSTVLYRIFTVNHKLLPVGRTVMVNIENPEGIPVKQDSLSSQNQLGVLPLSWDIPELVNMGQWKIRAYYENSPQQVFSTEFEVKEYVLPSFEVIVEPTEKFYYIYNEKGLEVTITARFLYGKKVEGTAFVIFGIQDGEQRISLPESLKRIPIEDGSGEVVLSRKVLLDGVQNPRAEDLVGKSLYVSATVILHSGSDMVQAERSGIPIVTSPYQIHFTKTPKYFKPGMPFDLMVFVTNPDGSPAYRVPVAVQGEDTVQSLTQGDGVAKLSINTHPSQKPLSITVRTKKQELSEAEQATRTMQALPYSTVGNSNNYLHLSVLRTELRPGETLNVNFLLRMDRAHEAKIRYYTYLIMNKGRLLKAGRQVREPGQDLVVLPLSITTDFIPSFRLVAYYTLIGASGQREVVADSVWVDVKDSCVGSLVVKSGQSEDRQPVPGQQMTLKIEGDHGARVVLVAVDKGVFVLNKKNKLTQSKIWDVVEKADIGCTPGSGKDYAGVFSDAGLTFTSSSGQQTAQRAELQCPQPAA
Chain of CHT (Homo sapiens) (chain, as listed by the source): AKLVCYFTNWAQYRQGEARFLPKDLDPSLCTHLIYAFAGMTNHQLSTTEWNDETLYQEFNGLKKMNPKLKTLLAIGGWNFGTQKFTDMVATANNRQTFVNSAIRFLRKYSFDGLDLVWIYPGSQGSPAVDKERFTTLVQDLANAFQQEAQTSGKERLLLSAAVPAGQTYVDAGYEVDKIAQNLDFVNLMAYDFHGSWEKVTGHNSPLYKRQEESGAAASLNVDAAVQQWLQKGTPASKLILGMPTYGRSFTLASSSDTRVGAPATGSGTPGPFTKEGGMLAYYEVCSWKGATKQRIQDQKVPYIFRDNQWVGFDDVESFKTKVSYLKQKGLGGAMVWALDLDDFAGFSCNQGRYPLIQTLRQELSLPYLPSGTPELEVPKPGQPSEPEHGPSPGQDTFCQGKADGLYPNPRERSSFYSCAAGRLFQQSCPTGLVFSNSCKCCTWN
Chain of PILRb (Mus musculus), Q2YSF2 (Q2YSF2 entry or part of it): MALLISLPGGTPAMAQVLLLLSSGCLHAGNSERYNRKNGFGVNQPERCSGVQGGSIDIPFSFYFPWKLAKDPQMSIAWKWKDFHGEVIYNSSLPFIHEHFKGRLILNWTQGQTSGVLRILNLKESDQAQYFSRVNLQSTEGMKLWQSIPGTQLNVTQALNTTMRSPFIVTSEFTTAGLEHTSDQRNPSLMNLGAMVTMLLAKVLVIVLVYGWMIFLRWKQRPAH
Chain of Neurocan (Homo sapiens), O14594 (O14594 other isoform, or with tags, fused parts or gaps): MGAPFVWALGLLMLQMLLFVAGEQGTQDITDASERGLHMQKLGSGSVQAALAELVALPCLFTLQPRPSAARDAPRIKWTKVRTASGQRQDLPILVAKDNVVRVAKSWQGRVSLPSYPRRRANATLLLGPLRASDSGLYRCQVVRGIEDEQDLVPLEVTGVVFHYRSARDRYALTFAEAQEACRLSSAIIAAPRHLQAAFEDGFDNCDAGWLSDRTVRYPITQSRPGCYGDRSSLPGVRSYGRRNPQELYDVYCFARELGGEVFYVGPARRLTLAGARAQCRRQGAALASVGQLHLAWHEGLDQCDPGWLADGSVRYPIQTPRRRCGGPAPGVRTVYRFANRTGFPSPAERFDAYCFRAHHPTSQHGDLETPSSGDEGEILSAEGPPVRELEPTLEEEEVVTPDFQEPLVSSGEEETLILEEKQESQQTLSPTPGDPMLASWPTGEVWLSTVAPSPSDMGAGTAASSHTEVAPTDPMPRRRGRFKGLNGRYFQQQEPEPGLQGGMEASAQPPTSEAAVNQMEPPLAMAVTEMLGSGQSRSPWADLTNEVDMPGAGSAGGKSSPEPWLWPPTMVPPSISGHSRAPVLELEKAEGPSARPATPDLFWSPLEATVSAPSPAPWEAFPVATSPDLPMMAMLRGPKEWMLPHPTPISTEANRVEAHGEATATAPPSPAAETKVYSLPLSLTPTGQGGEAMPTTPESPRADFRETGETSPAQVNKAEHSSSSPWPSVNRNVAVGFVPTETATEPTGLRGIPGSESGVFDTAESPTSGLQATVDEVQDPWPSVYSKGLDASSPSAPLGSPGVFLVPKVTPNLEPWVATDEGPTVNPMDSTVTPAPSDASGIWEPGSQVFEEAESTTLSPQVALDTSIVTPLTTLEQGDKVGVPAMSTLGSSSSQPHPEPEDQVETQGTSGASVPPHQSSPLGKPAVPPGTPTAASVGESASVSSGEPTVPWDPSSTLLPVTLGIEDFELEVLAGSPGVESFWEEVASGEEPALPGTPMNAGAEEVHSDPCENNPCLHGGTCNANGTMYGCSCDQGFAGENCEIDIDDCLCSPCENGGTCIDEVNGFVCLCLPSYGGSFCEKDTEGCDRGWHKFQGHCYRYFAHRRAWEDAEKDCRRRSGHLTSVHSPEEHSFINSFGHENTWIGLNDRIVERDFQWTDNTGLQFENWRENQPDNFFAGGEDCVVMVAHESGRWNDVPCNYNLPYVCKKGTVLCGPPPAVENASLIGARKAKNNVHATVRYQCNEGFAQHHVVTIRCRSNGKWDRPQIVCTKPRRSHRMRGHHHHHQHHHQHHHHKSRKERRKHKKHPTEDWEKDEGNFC

Consider PILRb (Mus musculus), Q2YSF2, for which the “glycan array binding signal (z-score)” value in assay [1] is -0.119.

On to PILRa (Mus musculus), Q2YSF3, for which the results for the “glycan array binding signal (z-score)” value in assay [1], in [2] and in [3] were -0.185, 1.21 and -0.272, respectively.

With Siglec-8 (Homo sapiens), Q9NYZ4, the “glycan array binding signal (z-score)” value in [4] is -0.203; in [5], 0.029; in [6] it was 0.406; in assay [7], 0.635; in assay [8], -0.161; in assay [9] (mutation: R125K), -0.378. For the same substance, the “glycan array binding signal (z-score)” value was -0.138 in [10] and -0.207 in assay [11].

Regarding 6RG (Lolium perenne), the entries for the “glycan array binding signal (z-score)” value in [12], in assay [13] and in [14] were -0.191, -0.244 and -0.075, respectively.

In the case of Avaren (Actinomycete K97), the “glycan array binding signal (z-score)” value is -0.137 in [12], 0.039 in assay [15], -0.138 in [3] and -0.116 in assay [16].

With MpAFP RI GFP (Marinomonas primoryensis), the “glycan array binding signal (z-score)” value in assay [17] was -0.808; in [18], -0.665; in [19] it was -0.342.

For the substance Neurocan (Homo sapiens), O14594, in assay [20], the “glycan array binding signal (z-score)” value is 0.948.

For the substance C3b (Homo sapiens), P01024, the “glycan array binding signal (z-score)” value in [9] was 0.362; in [2], -0.787.

As for CHT (Homo sapiens), the “glycan array binding signal (z-score)” value in assay [16] (mutation: D138V, E140I) is -0.118.
